# According to PMC7862700, “An all-to-all approach to the identification of sequence-specific readers for epigenetic DNA modifications on cytosine”:
# Experiments:
# Assay in all cases: DAPPL (digital affinity profiling via proximity ligation, sequencing); 10 mM Tris-HCl pH 7.5, 50 mM NaCl, 1 mM DTT, 4% glycerol, room temperature, 30 min; GST-TFs on glutathione beads, 16-mer random dsDNA library, 0.1% formaldehyde crosslink after washing; high values mean tight binding
# FLI1 = target: T1, FLI1 (Homo sapiens, UniProt Q01543 1-452); conditions: protein: recombinant; tags: N-terminal GST; dsDNA, one strand shown
# T1 sequence: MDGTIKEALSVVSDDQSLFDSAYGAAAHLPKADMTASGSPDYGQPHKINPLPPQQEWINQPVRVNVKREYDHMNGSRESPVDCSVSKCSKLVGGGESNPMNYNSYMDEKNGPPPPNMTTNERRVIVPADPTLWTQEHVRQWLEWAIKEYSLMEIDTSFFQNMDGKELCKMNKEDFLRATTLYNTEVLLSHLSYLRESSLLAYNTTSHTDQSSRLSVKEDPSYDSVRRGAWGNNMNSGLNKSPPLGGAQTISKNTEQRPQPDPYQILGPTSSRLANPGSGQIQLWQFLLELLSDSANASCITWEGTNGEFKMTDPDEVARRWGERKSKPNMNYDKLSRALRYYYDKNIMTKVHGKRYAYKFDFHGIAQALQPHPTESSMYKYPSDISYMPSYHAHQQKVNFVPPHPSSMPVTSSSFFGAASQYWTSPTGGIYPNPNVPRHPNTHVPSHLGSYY
# Procedure, shortened: (§1)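 Binding signal is defined as a hexamer's read frequency for one factor over its frequency for the tag-only sample. To obtain reads, GST-fused human transcription factors were expressed in yeast, captured on glutathione beads, barcoded with DNA and pooled with that sample. Pools met 200 nmole of a 16-mer random double-stranded DNA library in Tris/NaCl/DTT/glycerol buffer for 30 min at room temperature before washing, 0.1% formaldehyde crosslinking, proximity ligation (BsaI/T4 ligase, 1 h, 37 °C), PCR and Illumina NextSeq500 sequencing.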
# ELK1 = target: T2, ELK1 (Homo sapiens, UniProt P19419 1-428); conditions: protein: recombinant; tags: N-terminal GST; dsDNA, one strand shown
# T2 sequence: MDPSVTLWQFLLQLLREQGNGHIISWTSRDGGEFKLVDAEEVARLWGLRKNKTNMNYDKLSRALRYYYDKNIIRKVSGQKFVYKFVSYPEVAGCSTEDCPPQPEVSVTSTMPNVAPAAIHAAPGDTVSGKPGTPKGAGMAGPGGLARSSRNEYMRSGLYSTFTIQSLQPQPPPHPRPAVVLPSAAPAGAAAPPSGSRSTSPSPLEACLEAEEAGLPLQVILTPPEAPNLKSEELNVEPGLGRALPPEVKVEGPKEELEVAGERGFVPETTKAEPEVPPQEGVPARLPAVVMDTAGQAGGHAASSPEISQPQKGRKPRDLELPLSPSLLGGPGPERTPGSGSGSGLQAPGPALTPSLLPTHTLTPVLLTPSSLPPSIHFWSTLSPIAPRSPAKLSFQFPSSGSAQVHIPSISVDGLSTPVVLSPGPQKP
# Procedure, shortened: as §1
# GABPA = target: T3, GABPA (Homo sapiens, UniProt Q06546 1-454); conditions: protein: recombinant; tags: N-terminal GST; dsDNA, one strand shown
# T3 sequence: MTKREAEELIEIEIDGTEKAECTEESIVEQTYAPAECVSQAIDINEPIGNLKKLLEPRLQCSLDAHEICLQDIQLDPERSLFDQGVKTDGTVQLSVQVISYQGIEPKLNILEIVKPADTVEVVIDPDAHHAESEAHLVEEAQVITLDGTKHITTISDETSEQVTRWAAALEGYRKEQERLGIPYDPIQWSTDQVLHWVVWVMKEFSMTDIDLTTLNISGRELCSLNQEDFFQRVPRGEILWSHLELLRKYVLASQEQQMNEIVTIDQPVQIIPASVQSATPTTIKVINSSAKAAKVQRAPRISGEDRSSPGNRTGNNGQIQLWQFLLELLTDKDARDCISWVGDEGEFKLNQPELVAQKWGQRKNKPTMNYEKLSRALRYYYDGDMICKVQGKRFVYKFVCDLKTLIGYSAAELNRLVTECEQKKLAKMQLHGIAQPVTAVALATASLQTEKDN
# Procedure, shortened: as §1
# ERG = target: T4, ERG (Homo sapiens, UniProt P11308 1-479); conditions: protein: recombinant; tags: N-terminal GST; dsDNA, one strand shown
# T4 sequence: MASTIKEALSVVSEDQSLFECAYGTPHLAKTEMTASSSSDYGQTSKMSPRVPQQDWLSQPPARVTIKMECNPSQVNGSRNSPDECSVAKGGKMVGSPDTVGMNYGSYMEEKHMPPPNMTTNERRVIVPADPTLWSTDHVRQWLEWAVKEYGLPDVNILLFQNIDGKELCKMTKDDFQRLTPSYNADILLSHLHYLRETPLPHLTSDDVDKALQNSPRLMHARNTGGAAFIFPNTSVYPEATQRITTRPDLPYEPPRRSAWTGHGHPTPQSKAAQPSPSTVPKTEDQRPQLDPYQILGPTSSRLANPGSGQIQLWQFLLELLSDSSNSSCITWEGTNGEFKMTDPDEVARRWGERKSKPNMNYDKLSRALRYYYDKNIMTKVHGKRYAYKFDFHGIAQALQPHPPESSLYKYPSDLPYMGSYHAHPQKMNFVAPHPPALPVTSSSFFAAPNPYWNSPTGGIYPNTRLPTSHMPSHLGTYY
# Procedure, shortened: as §1
# ELF1 = ELF1 (Homo sapiens, UniProt P32519 1-619); conditions: protein: recombinant; tags: N-terminal GST; dsDNA, one strand shown
# Sequence of ELF1 (P32519 whole entry): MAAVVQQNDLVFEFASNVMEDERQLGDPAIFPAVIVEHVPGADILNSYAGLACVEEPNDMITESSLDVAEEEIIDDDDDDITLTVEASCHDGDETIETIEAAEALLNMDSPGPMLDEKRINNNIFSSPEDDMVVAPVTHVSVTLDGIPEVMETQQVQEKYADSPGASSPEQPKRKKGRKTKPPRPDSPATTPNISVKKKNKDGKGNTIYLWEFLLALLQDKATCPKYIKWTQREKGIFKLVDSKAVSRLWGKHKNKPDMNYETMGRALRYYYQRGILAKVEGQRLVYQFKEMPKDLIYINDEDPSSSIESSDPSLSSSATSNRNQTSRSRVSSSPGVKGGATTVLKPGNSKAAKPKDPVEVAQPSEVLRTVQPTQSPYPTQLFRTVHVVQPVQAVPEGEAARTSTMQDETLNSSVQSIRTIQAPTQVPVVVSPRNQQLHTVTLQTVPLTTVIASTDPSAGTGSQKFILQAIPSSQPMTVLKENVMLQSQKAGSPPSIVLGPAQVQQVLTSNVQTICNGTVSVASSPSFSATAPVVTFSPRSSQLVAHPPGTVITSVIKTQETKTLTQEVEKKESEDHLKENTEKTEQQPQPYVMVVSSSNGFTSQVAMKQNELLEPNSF
# Procedure, shortened: as §1
# EHF = target: T5, EHF (Homo sapiens, UniProt Q9NZC4 1-300); conditions: protein: recombinant; tags: N-terminal GST; dsDNA, one strand shown
# T5 sequence: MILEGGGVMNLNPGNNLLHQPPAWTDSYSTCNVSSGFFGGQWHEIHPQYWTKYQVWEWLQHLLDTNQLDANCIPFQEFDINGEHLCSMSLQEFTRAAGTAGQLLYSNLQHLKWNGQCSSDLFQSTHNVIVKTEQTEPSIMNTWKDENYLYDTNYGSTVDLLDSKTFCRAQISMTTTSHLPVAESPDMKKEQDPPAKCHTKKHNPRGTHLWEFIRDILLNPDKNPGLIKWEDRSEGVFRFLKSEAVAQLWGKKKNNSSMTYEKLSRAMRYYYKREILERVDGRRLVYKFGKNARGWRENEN
# Procedure, shortened: as §1
# SPI1 = SPI1 (Homo sapiens, UniProt P17947 1-270); conditions: protein: recombinant; tags: N-terminal GST; dsDNA, one strand shown
# Procedure, shortened: as §1
# SPIB = SPIB (Homo sapiens, UniProt Q01892 1-262); conditions: protein: recombinant; tags: N-terminal GST; dsDNA, one strand shown
# Sequence of SPIB (Q01892 whole entry): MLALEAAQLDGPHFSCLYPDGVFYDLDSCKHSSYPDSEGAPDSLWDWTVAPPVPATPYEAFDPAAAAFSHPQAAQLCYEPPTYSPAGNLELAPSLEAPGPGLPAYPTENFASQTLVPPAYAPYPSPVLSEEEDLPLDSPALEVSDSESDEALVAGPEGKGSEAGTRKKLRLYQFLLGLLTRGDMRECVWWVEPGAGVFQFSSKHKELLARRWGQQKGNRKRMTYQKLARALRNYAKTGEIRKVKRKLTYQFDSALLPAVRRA
# Procedure, shortened: as §1
# ELK3 = target: T6, ELK3 (Homo sapiens, UniProt P41970 1-407); conditions: protein: recombinant; tags: N-terminal GST; dsDNA, one strand shown
# T6 sequence: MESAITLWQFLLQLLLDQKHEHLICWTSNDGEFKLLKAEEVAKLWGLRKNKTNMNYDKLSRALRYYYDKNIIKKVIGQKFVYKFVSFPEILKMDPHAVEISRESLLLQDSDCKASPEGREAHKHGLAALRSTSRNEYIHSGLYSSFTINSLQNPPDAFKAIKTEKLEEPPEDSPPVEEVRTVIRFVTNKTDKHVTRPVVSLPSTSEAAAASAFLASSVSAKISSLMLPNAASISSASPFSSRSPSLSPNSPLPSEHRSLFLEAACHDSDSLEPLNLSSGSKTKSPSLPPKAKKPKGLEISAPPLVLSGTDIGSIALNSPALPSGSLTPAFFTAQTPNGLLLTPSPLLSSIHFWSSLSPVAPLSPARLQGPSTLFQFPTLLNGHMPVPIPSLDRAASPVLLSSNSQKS
# Procedure, shortened: as §1
# FEV = target: T7, FEV (Homo sapiens, UniProt Q99581 1-238); conditions: protein: recombinant; tags: N-terminal GST; dsDNA, one strand shown
# T7 sequence: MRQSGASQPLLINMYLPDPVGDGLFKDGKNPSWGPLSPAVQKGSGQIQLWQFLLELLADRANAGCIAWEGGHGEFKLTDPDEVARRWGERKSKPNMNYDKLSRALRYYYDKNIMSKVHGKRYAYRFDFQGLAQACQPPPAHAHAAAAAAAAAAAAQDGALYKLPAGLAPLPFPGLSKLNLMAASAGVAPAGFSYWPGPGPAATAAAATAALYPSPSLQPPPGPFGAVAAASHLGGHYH
# Procedure, shortened: as §1
# ETV5 = ETV5 (Homo sapiens, UniProt P41161 1-510); conditions: protein: recombinant; tags: N-terminal GST; dsDNA, one strand shown
# Sequence of ETV5 (P41161 whole entry): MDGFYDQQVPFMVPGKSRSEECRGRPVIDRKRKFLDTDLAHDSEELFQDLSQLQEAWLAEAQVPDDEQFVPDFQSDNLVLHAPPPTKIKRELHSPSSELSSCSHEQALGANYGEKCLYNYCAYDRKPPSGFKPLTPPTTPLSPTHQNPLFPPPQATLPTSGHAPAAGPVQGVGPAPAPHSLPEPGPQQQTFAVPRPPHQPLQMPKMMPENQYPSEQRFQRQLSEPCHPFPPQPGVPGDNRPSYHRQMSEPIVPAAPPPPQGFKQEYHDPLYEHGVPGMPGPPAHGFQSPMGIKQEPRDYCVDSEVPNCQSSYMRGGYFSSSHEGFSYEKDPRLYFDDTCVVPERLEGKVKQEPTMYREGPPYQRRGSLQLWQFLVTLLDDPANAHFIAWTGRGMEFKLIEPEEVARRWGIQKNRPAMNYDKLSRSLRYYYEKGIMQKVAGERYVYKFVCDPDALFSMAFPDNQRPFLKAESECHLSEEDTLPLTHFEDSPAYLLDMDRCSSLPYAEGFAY
# Procedure, shortened: as §1
# HSF1 = HSF1 (Homo sapiens, UniProt Q00613 1-529); conditions: protein: recombinant; tags: N-terminal GST; chain copies: 3; dsDNA, one strand shown
# Sequence of HSF1 (Q00613 whole entry): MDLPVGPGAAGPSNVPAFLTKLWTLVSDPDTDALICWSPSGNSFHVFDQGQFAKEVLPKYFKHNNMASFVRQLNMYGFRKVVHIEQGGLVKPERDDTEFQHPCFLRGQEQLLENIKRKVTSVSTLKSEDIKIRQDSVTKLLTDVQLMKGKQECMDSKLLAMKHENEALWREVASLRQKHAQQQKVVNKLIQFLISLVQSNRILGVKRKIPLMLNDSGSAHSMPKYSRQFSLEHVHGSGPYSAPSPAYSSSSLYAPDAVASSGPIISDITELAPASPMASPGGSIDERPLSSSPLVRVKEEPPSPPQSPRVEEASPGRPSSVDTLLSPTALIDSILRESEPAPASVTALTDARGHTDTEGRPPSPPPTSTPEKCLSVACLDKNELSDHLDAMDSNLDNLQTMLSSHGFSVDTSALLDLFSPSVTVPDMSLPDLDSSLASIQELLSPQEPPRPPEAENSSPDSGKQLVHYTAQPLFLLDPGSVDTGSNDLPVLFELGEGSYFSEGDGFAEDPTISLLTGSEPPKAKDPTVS
# Procedure, shortened: as §1
# SPIC = target: T8, SPIC (Homo sapiens, UniProt Q8N5J4 1-248); conditions: protein: recombinant; tags: N-terminal GST; dsDNA, one strand shown
# T8 sequence: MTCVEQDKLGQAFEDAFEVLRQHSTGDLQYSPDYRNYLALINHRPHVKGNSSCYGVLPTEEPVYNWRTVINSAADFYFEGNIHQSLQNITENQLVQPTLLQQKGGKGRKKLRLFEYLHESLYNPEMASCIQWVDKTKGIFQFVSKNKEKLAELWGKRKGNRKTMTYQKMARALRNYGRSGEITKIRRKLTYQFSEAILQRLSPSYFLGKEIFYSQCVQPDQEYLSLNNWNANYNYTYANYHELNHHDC
# Procedure, shortened: as §1
# ELF4 = ELF4 (Homo sapiens, UniProt Q99607 1-663); conditions: protein: recombinant; tags: N-terminal GST; dsDNA, one strand shown
# Sequence of ELF4 (Q99607 whole entry): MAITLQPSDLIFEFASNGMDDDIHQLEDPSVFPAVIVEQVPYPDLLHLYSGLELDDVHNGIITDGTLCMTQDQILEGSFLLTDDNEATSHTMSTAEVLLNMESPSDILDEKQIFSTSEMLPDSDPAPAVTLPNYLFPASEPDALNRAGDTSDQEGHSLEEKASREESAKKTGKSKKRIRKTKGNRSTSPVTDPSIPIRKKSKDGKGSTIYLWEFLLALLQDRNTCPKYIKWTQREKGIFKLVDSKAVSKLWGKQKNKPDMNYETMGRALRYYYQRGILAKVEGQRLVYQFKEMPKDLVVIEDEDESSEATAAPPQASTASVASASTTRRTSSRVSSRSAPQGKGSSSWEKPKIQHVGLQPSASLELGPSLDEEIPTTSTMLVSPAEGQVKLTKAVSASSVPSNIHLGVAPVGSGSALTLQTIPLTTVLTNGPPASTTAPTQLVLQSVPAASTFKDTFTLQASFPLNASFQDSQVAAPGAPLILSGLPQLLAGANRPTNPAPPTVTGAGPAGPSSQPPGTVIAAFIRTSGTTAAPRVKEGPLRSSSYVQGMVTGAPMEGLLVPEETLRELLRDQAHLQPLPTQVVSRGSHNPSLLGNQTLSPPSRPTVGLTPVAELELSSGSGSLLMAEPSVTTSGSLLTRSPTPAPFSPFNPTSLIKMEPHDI
# Procedure, shortened: as §1
# ELK4 = target: T9, ELK4 (Homo sapiens, UniProt P28324-2 1-405); conditions: protein: recombinant; tags: N-terminal GST; dsDNA, one strand shown
# T9 sequence: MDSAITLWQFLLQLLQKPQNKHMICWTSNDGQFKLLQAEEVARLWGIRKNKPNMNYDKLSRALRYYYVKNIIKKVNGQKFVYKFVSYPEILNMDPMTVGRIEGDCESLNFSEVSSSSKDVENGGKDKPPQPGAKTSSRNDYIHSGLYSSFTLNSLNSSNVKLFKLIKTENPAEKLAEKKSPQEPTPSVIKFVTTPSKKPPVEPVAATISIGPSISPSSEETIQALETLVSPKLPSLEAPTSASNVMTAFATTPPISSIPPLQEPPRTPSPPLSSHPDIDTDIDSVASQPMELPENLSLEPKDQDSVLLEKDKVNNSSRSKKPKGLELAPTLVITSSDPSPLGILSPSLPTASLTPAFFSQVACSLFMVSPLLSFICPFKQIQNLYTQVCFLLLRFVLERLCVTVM
# Procedure, shortened: as §1
# ETV2 = target: T10, ETV2 (Homo sapiens, UniProt O00321 1-342); conditions: protein: recombinant; tags: N-terminal GST; dsDNA, one strand shown
# T10 sequence: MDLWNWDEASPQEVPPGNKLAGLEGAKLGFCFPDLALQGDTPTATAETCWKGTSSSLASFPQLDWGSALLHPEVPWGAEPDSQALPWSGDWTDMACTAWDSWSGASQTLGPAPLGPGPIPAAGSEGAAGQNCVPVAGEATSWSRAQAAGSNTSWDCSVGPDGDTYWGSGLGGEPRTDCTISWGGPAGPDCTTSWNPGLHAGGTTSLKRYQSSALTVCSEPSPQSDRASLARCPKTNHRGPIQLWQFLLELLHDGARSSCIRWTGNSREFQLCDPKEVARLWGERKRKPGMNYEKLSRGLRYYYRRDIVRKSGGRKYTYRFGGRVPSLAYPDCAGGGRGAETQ
# Procedure, shortened: as §1
# ELF3 = target: T11, ELF3 (Homo sapiens, UniProt P78545 1-371); conditions: protein: recombinant; tags: N-terminal GST; dsDNA, one strand shown
# T11 sequence: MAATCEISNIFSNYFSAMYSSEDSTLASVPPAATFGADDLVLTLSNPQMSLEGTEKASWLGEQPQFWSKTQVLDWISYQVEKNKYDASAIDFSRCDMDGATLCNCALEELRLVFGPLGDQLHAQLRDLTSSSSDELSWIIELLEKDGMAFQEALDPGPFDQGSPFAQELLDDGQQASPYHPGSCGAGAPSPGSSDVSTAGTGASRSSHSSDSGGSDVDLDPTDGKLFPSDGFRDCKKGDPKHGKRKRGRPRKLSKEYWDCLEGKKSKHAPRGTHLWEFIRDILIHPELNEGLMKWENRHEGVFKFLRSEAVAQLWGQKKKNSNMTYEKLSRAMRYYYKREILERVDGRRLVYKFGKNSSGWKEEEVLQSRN
# Procedure, shortened: as §1
# CRX = CRX (Homo sapiens, UniProt O43186 1-299); conditions: protein: recombinant; tags: N-terminal GST; dsDNA, one strand shown
# Sequence of CRX (O43186 whole entry): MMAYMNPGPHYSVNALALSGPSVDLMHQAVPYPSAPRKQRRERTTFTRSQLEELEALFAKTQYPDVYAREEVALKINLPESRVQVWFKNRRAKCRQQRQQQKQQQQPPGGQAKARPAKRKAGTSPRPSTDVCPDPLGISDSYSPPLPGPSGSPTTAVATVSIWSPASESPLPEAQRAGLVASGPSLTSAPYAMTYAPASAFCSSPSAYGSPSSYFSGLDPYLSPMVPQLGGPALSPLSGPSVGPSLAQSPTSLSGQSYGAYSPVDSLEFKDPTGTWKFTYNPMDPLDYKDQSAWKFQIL
# Procedure, shortened: as §1
# ETV1 = ETV1 (Homo sapiens, UniProt P50549 1-477); conditions: protein: recombinant; tags: N-terminal GST; dsDNA, one strand shown
# Sequence of ETV1 (P50549 whole entry): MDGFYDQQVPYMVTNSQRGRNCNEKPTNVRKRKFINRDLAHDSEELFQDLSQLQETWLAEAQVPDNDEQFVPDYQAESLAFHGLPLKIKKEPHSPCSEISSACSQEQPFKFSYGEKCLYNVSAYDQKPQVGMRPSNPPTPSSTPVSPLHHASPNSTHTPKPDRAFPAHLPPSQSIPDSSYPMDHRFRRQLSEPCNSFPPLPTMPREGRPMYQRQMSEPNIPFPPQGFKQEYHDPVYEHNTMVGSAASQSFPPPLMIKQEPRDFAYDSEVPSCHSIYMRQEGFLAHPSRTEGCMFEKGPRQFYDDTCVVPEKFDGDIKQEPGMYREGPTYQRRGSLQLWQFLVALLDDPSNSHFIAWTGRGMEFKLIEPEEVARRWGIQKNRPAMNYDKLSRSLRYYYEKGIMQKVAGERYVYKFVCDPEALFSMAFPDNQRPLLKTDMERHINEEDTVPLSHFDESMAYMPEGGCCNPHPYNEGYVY
# Procedure, shortened: as §1
sequence,measurement,setting,value
TTCGAA,binding signal,FLI1,"1.14 fold enrichment (6-mer frequency, TF over GST control)"
same,binding signal,ELK1,"1.2 fold enrichment (6-mer frequency, TF over GST control)"
same,binding signal,GABPA,"1.19 fold enrichment (6-mer frequency, TF over GST control)"
same,binding signal,ERG,"1.19 fold enrichment (6-mer frequency, TF over GST control)"
same,binding signal,ELF1,"1.28 fold enrichment (6-mer frequency, TF over GST control)"
same,binding signal,EHF,"1.12 fold enrichment (6-mer frequency, TF over GST control)"
same,binding signal,SPI1,"1.14 fold enrichment (6-mer frequency, TF over GST control)"
same,binding signal,SPIB,"1.12 fold enrichment (6-mer frequency, TF over GST control)"
same,binding signal,ELK3,"1.33 fold enrichment (6-mer frequency, TF over GST control)"
same,binding signal,FEV,"1.13 fold enrichment (6-mer frequency, TF over GST control)"
same,binding signal,ETV5,"1.18 fold enrichment (6-mer frequency, TF over GST control)"
same,binding signal,HSF1,"1.93 fold enrichment (6-mer frequency, TF over GST control)"
same,binding signal,SPIC,"1.18 fold enrichment (6-mer frequency, TF over GST control)"
same,binding signal,ELF4,"1.26 fold enrichment (6-mer frequency, TF over GST control)"
same,binding signal,ELK4,"1.2 fold enrichment (6-mer frequency, TF over GST control)"
same,binding signal,ETV2,"1.16 fold enrichment (6-mer frequency, TF over GST control)"
same,binding signal,ELF3,"1.24 fold enrichment (6-mer frequency, TF over GST control)"
same,binding signal,CRX,"1.3 fold enrichment (6-mer frequency, TF over GST control)"
same,binding signal,ETV1,"1.1 fold enrichment (6-mer frequency, TF over GST control)"
